Assay outcomes: PubChem, National Center for Advancing Translational Sciences (NCATS)
Gal4-VP16 FLuc = VP16 counterscreen qHTS for inhibitors of ROR gamma transcriptional activity; Potency, µM (top dose mostly 53.6 µM), usual class: inhibitors; 310,000 compounds, 3.5% hits; Drosophila S2 Gal4-VP16 UAS-luciferase, luminescence, 20 h; AID 2546, 2010;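 note: Gal4-VP16 expression switched on by copper sulfate through the metallothionein promoter; nearly all actives have a fitted effect of over 50% in size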
TDP1 block = qHTS Assay for Inhibitors of Tyrosyl-DNA Phosphodiesterase (TDP1) | Tyrosyl-DNA phosphodiesterase 1 (Homo sapiens), Q9NUW8 | 350,000 compounds, 0.28% hits | recombinant TDP1, AlphaScreen DNA substrate cleavage | Potency, µM (doses to about 130 µM), usual class: inhibitors | AID 485290, 2010; note: nearly all actives have a fitted effect of over 40% in size
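Recombinant E. coli-expressed Tdp1 (1 nM) preincubated with compound 15 min at RT, then 5'-biotin/3'-phosphotyrosine-FITC DNA substrate (15 nM) added for 5 min. AlphaScreen beads (10 ug/ml) added, 10 min RT; tyrosine-FITC cleavage read as signal loss.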
RORg inh = qHTS for inhibitors of ROR gamma transcriptional activity; Drosophila S2 Gal4-RORgamma UAS-luciferase reporter, 20 h; 310,000 compounds, 5.4% hits; AID 2551, 2010; Potency, µM (top dose mostly 53.6 µM), hits mostly inhibitors; Nuclear receptor ROR-gamma (Mus musculus), P51450; note: nearly all actives have a fitted effect of over 60% in size
Target sequence (P51450 whole entry, looked up, the tested form may be a part): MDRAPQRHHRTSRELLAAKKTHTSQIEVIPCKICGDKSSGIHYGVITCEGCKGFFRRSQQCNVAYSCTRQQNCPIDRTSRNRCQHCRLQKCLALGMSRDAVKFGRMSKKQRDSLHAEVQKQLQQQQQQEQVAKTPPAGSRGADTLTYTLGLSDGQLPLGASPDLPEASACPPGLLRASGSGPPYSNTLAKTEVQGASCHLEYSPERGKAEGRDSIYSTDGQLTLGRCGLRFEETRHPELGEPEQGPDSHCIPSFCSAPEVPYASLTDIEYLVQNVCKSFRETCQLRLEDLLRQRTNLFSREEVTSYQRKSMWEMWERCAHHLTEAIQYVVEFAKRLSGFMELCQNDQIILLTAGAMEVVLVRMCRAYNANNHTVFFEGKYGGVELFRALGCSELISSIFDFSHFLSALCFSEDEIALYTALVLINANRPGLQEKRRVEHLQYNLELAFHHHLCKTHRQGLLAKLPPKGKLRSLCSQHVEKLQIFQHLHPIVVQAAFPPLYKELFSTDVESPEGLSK
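A Gal4/UAS one-hybrid system in insect cells: metallothionein-promoter Gal4–ROR gamma fusion plus Photinus luciferase reporter. Copper sulfate 700 uM final, 20 hr ambient incubation, luminescent detection after 10 min with reagent.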
DT40 TDP1 no CPT = qHTS for Inhibitors of human tyrosyl-DNA phosphodiesterase 1 (TDP1): qHTS in cells in absence of CPT; DT40 Tdp1-/- hTDP1 cells, no CPT, ATP luminescence, 48 h; Potency, µM (titrated, usually from 46.2 µM), hits mostly inhibitors; 420,000 compounds, 15% hits; note: nearly all actives have a fitted effect of over 55% in size
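A cellular qHTS used chicken DT40 cells lacking endogenous Tdp1 but carrying stably transfected human TDP1. Compounds were applied without camptothecin, and cell growth kinetics were judged by ATP-dependent luminescence after ≥48 hr.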
TDP1 cell CPT = qHTS for Inhibitors of human tyrosyl-DNA phosphodiesterase 1 (TDP1): qHTS in cells in presence of CPT. chicken DT40 Tdp1-/-;hTDP1 cells + 20 nM CPT, ATP luminescence, 48 h. Potency, µM (titrated, usually from 46.2 µM), actives largely listed as inhibitors. 420,000 compounds, 12% hits. AID 686979, 2013; note: nearly all actives have a fitted effect of over 55% in size
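Cell growth measured by CellTiter-Glo luminescence after a minimum 48 h, 37 C compound exposure with 20 nM CPT in Tdp1-knockout DT40 cells stably expressing hTDP1, seeded 400/well; qHTS titration format.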
Numbers stand for hits; [ ] = dose if it differs, or a comment. Only some compounds are listed: those with a hit (about 19% of all), similar ones and a draw of the others. Calls come from the whole dose curve; as a rule, active = well fitted curve in the direction sought with a large enough effect; inconclusive = small, poorly fitted or top-dose-only effect, or another doubt; inactive = no such curve, though single readings can be large; an effect the other way counts as inactive or inconclusive.

Results for Cc1occc1C(=O)N/N=C/C1=C(N2CCOCC2)C(=C/c2ccc(Cl)cc2Cl)/CC1 ?
DT40 TDP1 no CPT: 7.3µM; TDP1 cell CPT: 5.8µM

What do the screens show for `CCc1ccc(C2Sc3ccccc3NC3=C2C(=O)c2ccccc23)cc1` (stereo not drawn)?
TDP1 block: inactive; DT40 TDP1 no CPT: inconclusive; TDP1 cell CPT: 16µM

How did CN(C)C(=O)c1ccc(-c2ccc3ncnc(Nc4ccc(F)cc4)c3c2)cc1 do in these assays?
Gal4-VP16 FLuc: inactive; RORg inh: inactive; DT40 TDP1 no CPT: inconclusive; TDP1 cell CPT: inconclusive

What do the screens show for `C=CCN1C(=O)/C(=C/c2ccc(OC(C)=O)c(OCC)c2[N+](=O)[O-])SC1=S`?
Gal4-VP16 FLuc: inconclusive; TDP1 block: inactive; RORg inh: inconclusive; DT40 TDP1 no CPT: inconclusive; TDP1 cell CPT: inconclusive

What do the screens show for `CCOC(=O)c1c(C)c(C(=O)NC2CCCCCC2)c(C)n1C`?
Gal4-VP16 FLuc: inactive; TDP1 block: inactive; RORg inh: inactive; DT40 TDP1 no CPT: inactive; TDP1 cell CPT: inactive

How did O=C(CSc1ncccc1C(=O)Oc1ccccc1Cl)Nc1ccc(C(F)(F)F)cc1Cl do in these assays?
TDP1 block: inactive; DT40 TDP1 no CPT: 23µM; TDP1 cell CPT: inconclusive

Results for CCCOc1ccc(-c2nc3c(c(=O)[nH]c(=O)n3Cc3ccccc3)n2CCO)cc1OCC ?
Gal4-VP16 FLuc: inactive; TDP1 block: inactive; RORg inh: inconclusive; DT40 TDP1 no CPT: 16µM; TDP1 cell CPT: inconclusive

What do the screens show for `COc1cc(NC(=O)c2cc(OC)c(OC)c(OC)c2)c(OC)cc1NC(=O)CN1CCCCC1`?
Gal4-VP16 FLuc: inactive; TDP1 block: inactive; RORg inh: inconclusive; DT40 TDP1 no CPT: inconclusive; TDP1 cell CPT: inconclusive

How did CCOc1ccc(NC(=O)c2ccc(NC(=O)c3ccc(NC(N)=O)cc3)cc2)cc1 do in these assays?
TDP1 block: 56µM; DT40 TDP1 no CPT: inactive; TDP1 cell CPT: inactive

What do the screens show for `COC(=O)C(/C=N/O)NC(=O)c1ccccc1` (stereo not drawn)?
Gal4-VP16 FLuc: inactive; TDP1 block: inactive; RORg inh: inactive; DT40 TDP1 no CPT: inactive; TDP1 cell CPT: inactive

What do the screens show for `CCOC(=O)c1c(NC(=O)C(C)Sc2cn(C)c3ccccc23)sc2c1CCC2` (stereo not drawn)?
Gal4-VP16 FLuc: inactive; TDP1 block: inactive; RORg inh: inconclusive; DT40 TDP1 no CPT: inconclusive; TDP1 cell CPT: inconclusive

What do the screens show for `Nc1ncnc2c1ncn2[C@@H]1O[C@H](C(=O)N2CCN(Cc3ccccn3)CC2)[C@@H](O)[C@H]1O`?
DT40 TDP1 no CPT: inactive; TDP1 cell CPT: inactive

What do the screens show for `COc1cc(OC)cc(C(=O)NC(C(=O)NNC(=O)c2ccc(C)cc2)C(C)C)c1` (stereo not drawn)?
TDP1 block: inactive; DT40 TDP1 no CPT: inactive; TDP1 cell CPT: inactive

Results for O=C(Nc1nccs1)c1ccc(S(=O)(=O)N2CCCCC2)cc1 ?
Gal4-VP16 FLuc: inconclusive; TDP1 block: inactive; RORg inh: inconclusive; DT40 TDP1 no CPT: inactive; TDP1 cell CPT: inactive

Results for CCN1C(=O)/C(=C/c2ccc(C)s2)SC1=Nc1ccc(OC)cc1 ?
Gal4-VP16 FLuc: inactive; TDP1 block: inactive; RORg inh: inactive; DT40 TDP1 no CPT: 9.2µM; TDP1 cell CPT: 9.2µM

How did CCCCOC(=O)c1ccc(NC(=O)CN2C(=O)NC3(CCCCCC3)C2=O)cc1 do in these assays?
TDP1 block: inactive; DT40 TDP1 no CPT: 8.2µM; TDP1 cell CPT: 10.3µM

Results for Cc1ccc(-n2nc(C)c3c(C)c(CCC(=O)NCc4ccccc4Cl)c(C)nc32)cc1 ?
TDP1 block: inactive; DT40 TDP1 no CPT: inconclusive; TDP1 cell CPT: 16µM

How did Cc1ccc(C)c(N2CCN(CCCc3ccccc3)CC2)c1 do in these assays?
Gal4-VP16 FLuc: inactive; RORg inh: inactive; DT40 TDP1 no CPT: inconclusive; TDP1 cell CPT: 21µM

Results for Cc1ccc(C(=O)NCC(c2ccc3c(c2)OCO3)N2CCOCC2)cc1C (stereo not drawn) ?
TDP1 block: inactive; DT40 TDP1 no CPT: 10µM; TDP1 cell CPT: 21µM

What do the screens show for `CC1(C(=O)NCc2ccc(C(F)(F)F)cc2)CCN1Cc1c(F)cccc1F` (stereo not drawn)?
DT40 TDP1 no CPT: inconclusive; TDP1 cell CPT: 16.4µM

What do the screens show for `CCc1ccc([C@@H]2CC=C(C(=O)O)[C@H](c3ccc(F)cc3)N2S(=O)(=O)c2ccc(C)cc2)cc1`?
TDP1 block: inactive; DT40 TDP1 no CPT: inactive; TDP1 cell CPT: inactive

What do the screens show for `CCN(N=O)c1ccc(/C=C/c2ccnc3ccccc23)cc1`?
DT40 TDP1 no CPT: 6.3µM; TDP1 cell CPT: 6.3µM

How did CCOc1ccc(OCCNC2CCCC2)cc1 do in these assays?
Gal4-VP16 FLuc: inactive; TDP1 block: inactive; RORg inh: inactive; DT40 TDP1 no CPT: inactive; TDP1 cell CPT: inactive

Results for O=C(CCCn1c(=S)[nH]c2ccc(Br)cc2c1=O)NCc1ccccn1 ?
Gal4-VP16 FLuc: inactive; TDP1 block: inactive; RORg inh: inconclusive; DT40 TDP1 no CPT: inconclusive; TDP1 cell CPT: inconclusive

Results for Cc1cccc(/C(N)=N/OC(=O)N2CCOCC2)c1 ?
Gal4-VP16 FLuc: inactive; TDP1 block: inactive; RORg inh: inactive; DT40 TDP1 no CPT: 18µM; TDP1 cell CPT: 16µM

How did O=C(COC(=O)c1cncc(Br)c1)NCc1ccc(F)cc1 do in these assays?
Gal4-VP16 FLuc: inactive; TDP1 block: inactive; RORg inh: inactive; DT40 TDP1 no CPT: inactive; TDP1 cell CPT: inactive

Results for O=C(Cc1ccc(Cl)cc1)Nc1cccc(-c2nnc(-c3ccco3)o2)c1 ?
Gal4-VP16 FLuc: inactive; TDP1 block: inactive; RORg inh: inactive; DT40 TDP1 no CPT: inconclusive; TDP1 cell CPT: inconclusive

What do the screens show for `COc1ccc(NC(=O)C2CCCN(C(=O)c3ccc(Cl)cc3)C2)cc1S(=O)(=O)N(C)C` (stereo not drawn)?
TDP1 block: inactive; DT40 TDP1 no CPT: inactive; TDP1 cell CPT: inconclusive

How did Cc1nccn1CCC(=O)NC1CCCc2c1cnn2-c1ccc(C(C)(C)C)cc1 (stereo not drawn) do in these assays?
DT40 TDP1 no CPT: inconclusive; TDP1 cell CPT: inactive

Results for O=C(Nc1ccc2oc(-c3ccccc3Cl)nc2c1)c1ncn[nH]1 ?
Gal4-VP16 FLuc: inactive; TDP1 block: inactive; RORg inh: inactive; DT40 TDP1 no CPT: inactive; TDP1 cell CPT: inactive

How did COc1cccc(C(=O)C(CCC#N)c2ccccc2)c1 (stereo not drawn) do in these assays?
DT40 TDP1 no CPT: inconclusive; TDP1 cell CPT: inactive

What do the screens show for `COc1ccc(/C=C/C(=O)Nc2ccccc2C(=O)NCC(c2ccc(OC)cc2)N(C)C)cc1` (stereo not drawn)?
Gal4-VP16 FLuc: inactive; TDP1 block: inactive; RORg inh: inactive; DT40 TDP1 no CPT: 23µM; TDP1 cell CPT: 18µM
